Test [1] can be described thus: compounds binding Alexa647 anti-His antibody – biochemical, small-molecule microarray, 635 nm fluorescence, artefact control for SMM control protein annotation, primary screen (AID 1128).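 Also: score merges feature fluorescence with signal-to-noise for each printed compound spot.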 The note with it: higher = more signal.
Test [2] deals with Human papillomavirus type 1a E7 protein (residues 1-88). The experiment in a line: HPV1a E7 small-molecule binders, primary screen, biochemical, small-molecule microarray, residues 1-88, 635 nm (AID 1129). The note with it: small-molecule microarray binding, fluorescence 635 nm; higher = more signal.
Test [3] has as its target Focal adhesion kinase 1 (Homo sapiens) (UniProt Q05397). Description: PTK2 protein binding on printed compound slides – biochemical, small-molecule microarray, 635/667 nm fluorescence, BSA, DTT, primary screen (AID 1130).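 Also: composite of spot emission at 667 nm and signal to noise over triplicate slides.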 The note with it: 635 nm fluorescence, higher = more signal.
Test [4] deals with Fibrinogen (Alexa647-labelled). The experiment in a line: Alexa647-fibrinogen binding to printed small molecules – biochemical, small-molecule microarray, 635/667 nm fluorescence, artefact control for SMM control-protein annotation, profiling panel (AID 1131).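 Also: z-score merges 667 nm fluorescence with per-spot signal-to-noise over triplicate slides.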 The following applies: fibrinogen-A647 binding fluorescence, higher = more signal.
Test [5] addresses Follistatin (Homo sapiens) (UniProt P19883). The experiment in a line: FST protein binding to printed compounds – biochemical, small-molecule microarray, 635/667 nm fluorescence, primary screen (AID 1132). The note with it: 635 nm fluorescence, higher = more signal.
Test [6] concerns the target Fibroblast growth factor 2 (Homo sapiens) (UniProt P09038). Description: basic fibroblast growth factor binding to printed compounds – biochemical, small-molecule microarray, 635/667 nm fluorescence, primary screen (AID 1133). The note with it: FGF2, fluorescence 635/667, higher = more signal.
Test [7] is described as follows: JC-1 mitochondrial potential readout, lung cancer cells – cell-based, A549, JC-1 fluorescence, basal, 24 h, 100 nL, profiling panel (AID 1138).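 Also: A549 lung adenocarcinoma cells under basal conditions with no added stimulus; test concentration not given here.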 The note with it: higher = more signal.
The next test relates to Lefty1. The experiment in a line: Lefty1 protein binding to printed compounds – biochemical, small-molecule microarray, 635/667 nm fluorescence, primary screen (AID 1139). The following applies: fluorescence 635/667, higher = more signal.
Test [8] has as its system wheat germ agglutinin (Triticum aestivum), Alexa647-labelled. The experiment in a line: Alexa647-WGA lectin binding to printed small molecules – biochemical, small-molecule microarray, 635/667 nm fluorescence, artefact control for SMM control-protein annotation, profiling panel (AID 1140).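 Also: score merges 667 nm feature emission with signal to noise over triplicate slides.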 The note with it: WGA-A647 binding, 635 nm fluorescence, higher = more signal.
For test [9], the target named is Luciferin 4-monooxygenase (Photinus pyralis) (UniProt P08659). The experiment in a line: inhibition of purified Photinus pyralis luciferase – biochemical, luminescence, purified enzyme, 2006 set, primary screen (AID 1141).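 Also: cell-free assay with purified firefly luciferase at 100 ng per well in PBS; test concentration not given here.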 The note with it: purified firefly luciferase, SteadyGlo luminescence, 30 min; higher = more signal, called active from +8 up or from −8 down.
In test [10] the test system is Wnt5a (protein binding on small-molecule microarray). Description: small molecules binding Wnt5a protein – biophysical, small-molecule microarray, 635/667 nm fluorescence, primary screen (AID 1142).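 Also: fluorescence read at 667 nm with signal to noise per printed feature.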 The following applies: 635 nm fluorescence, higher = more signal.
Test [11] in a line: ATP-based viability of Huh7 replicon cells – cell-based, CellTiter-Glo luminescence, basal, 48 h, cytotoxicity control for HCV replication inhibitor project, primary screen (AID 1143).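 Also: Huh7 hepatoma cells carrying a hepatitis C replication reporter with no stimulus; test concentration not given here.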 The following applies: higher = more signal, called active from +8 up or from −8 down. On the technique in general: A replicon is a self-replicating genome or part of one, used to study replication in cells.

Test [12] is described as follows: Pseudomonas biofilm growth suppression – PAO1 strain, BacTiter-Glo luminescence, LB-PBS, primary screen (AID 1144). The note with it: P. aeruginosa PAO1 biofilm, 12 h, higher = more signal.
A short description of test [13]: basal CRE-LacZ reporter activity in PC12 – cell-based, unstimulated, primary screen (AID 1145). The note with it: no forskolin, luminescence, 4.5 h, higher = more signal, called active from +8 up or from −8 down.
Test [14] is described as follows: forskolin-driven CRE-LacZ activity in PC12 – cell-based, CRE-LacZ reporter, forskolin-stimulated, primary screen (AID 1146).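 Also: PC12 cells with 6xCRE LacZ reporter stimulated by forskolin 10 µM; beta-galactosidase reporter signal reflecting CREB driven transcription.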 The following applies: luminescence, 4.5 h, higher = more signal, called active from +8 up or from −8 down.
Test [15] deals with Streptavidin (Streptomyces avidinii) (UniProt P22629). The experiment in a line: compounds binding control protein streptavidin – biophysical, small-molecule microarray, 635/667 nm fluorescence, artefact control for SMM compound annotation, primary screen (AID 1147).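 Also: signal reflects streptavidin binding to arrayed compounds as a control protein.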 The following applies: higher = more signal.
The nature of test [16]: probe aInhba binding on compound microarray – biochemical, small-molecule microarray, 635/667 nm fluorescence, primary screen (AID 1148).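 Also: score merges 667nm spot fluorescence with signal-to-noise for antibody binding to printed compounds.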 The note with it: higher = more signal.
Test [17] deals with Torsin-1A (Homo sapiens) (UniProt O14656). Description: TOR1A wild-type binding on microarray – cell lysate, small-molecule microarray, lysate, 635/667 nm, primary screen (AID 1149). The note with it: COS7 hTOR1A-WT lysate, 635 nm fluorescence, higher = more signal.
The target is the same in test [18]. The experiment in a line: torsin A mutant lysate binding on microarrays – cell lysate, small-molecule microarray, COS7 lysate, 635/667 nm fluorescence, primary screen (AID 1150).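 Also: score pools 667 nm emission and signal to noise measuring lysate protein binding.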 The note with it: COS7 hTOR1A mutant lysate, 635 nm fluorescence, higher = more signal.
The subject of test [19] is Sonic hedgehog protein (Shh). Description: Sonic hedgehog microarray binding compounds – biochemical, small-molecule microarray, 635/667 nm fluorescence, primary screen (AID 1151).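 Also: Shh protein binding to compounds spotted on small-molecule microarray slides; score combines spot fluorescence intensity with signal-to-noise across triplicate slides.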 The following applies: 635 nm fluorescence, higher = more signal.

The results in this text go back to PubChem BioAssay.

Calls of active or inactive are those of the source. Unless noted, no rule for the calls is given here.

Sequence of Focal adhesion kinase 1 (Homo sapiens) (Q05397 whole entry, looked up): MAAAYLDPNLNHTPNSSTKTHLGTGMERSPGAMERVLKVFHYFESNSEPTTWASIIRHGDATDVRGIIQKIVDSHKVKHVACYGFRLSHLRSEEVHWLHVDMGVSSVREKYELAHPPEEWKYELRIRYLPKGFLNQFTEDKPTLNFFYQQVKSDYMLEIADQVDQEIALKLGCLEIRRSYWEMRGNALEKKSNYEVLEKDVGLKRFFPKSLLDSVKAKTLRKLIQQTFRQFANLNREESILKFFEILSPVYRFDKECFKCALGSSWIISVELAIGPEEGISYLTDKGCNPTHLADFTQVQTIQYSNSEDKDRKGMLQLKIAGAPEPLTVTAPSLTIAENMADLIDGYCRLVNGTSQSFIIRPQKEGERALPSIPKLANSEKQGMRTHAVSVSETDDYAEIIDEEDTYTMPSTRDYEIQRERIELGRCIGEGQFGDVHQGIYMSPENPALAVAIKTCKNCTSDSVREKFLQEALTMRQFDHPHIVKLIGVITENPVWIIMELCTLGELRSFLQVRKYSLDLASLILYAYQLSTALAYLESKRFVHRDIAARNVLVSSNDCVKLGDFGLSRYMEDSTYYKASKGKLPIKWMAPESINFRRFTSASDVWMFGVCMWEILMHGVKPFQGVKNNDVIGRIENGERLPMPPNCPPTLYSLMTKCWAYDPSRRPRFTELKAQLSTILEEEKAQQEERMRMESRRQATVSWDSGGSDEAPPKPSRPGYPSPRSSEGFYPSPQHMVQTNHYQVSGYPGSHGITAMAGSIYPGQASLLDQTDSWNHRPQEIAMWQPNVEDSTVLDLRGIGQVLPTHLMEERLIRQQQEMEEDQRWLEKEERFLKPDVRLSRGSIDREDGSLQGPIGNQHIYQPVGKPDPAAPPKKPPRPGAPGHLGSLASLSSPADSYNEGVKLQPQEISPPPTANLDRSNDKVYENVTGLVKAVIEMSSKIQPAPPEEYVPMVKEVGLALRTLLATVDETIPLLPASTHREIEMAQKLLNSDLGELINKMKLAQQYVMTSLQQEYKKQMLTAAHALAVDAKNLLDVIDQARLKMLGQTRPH
Sequence of Fibroblast growth factor 2 (Homo sapiens) (P09038 whole entry, looked up): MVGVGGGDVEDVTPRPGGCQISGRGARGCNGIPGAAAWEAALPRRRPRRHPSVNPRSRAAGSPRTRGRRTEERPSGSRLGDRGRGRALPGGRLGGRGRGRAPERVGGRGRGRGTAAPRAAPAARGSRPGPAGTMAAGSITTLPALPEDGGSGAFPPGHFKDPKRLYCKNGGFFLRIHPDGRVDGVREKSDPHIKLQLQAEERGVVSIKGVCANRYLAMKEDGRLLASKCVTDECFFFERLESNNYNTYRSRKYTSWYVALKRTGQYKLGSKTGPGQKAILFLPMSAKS
Sequence of Streptavidin (Streptomyces avidinii) (P22629 whole entry, looked up): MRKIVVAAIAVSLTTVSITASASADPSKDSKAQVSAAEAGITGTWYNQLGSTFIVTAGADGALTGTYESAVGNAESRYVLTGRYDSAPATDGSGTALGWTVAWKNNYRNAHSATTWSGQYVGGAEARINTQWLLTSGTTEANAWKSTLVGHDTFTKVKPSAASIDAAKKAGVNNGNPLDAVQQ
Sequence of Torsin-1A (Homo sapiens) (O14656 whole entry, looked up): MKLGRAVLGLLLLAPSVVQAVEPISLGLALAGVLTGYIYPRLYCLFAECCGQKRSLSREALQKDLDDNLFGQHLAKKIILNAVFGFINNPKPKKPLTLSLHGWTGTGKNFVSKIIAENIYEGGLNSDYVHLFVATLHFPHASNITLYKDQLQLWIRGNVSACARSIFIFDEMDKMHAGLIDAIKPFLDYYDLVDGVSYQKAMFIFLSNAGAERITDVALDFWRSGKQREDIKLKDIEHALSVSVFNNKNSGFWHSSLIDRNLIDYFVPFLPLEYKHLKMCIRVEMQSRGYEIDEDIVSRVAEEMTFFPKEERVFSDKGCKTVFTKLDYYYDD
Sequence of Luciferin 4-monooxygenase (Photinus pyralis) (P08659 whole entry, looked up): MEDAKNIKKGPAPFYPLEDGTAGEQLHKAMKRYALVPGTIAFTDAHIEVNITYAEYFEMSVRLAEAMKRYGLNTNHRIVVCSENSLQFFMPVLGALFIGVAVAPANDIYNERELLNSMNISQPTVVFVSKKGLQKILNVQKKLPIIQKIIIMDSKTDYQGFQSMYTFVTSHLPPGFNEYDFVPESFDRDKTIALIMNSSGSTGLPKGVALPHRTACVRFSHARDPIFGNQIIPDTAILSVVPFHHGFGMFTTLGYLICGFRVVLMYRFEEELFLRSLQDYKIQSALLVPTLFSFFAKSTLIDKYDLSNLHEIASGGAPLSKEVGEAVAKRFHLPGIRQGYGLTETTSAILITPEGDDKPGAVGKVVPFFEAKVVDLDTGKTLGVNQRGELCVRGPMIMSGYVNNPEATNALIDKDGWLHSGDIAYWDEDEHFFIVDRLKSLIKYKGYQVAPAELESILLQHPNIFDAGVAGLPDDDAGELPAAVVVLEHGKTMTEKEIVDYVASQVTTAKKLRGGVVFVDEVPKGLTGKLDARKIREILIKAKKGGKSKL
Sequence of Follistatin (Homo sapiens) (P19883 whole entry, looked up): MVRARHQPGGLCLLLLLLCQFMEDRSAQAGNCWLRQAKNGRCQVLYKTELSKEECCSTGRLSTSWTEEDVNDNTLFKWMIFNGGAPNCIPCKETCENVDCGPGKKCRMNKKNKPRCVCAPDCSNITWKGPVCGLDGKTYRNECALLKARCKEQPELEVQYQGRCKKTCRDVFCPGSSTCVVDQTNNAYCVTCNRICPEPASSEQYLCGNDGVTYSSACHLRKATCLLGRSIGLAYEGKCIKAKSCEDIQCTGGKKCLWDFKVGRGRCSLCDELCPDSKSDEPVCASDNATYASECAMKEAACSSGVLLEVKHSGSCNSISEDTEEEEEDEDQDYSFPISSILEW

With `CC(C)CNC(=O)[C@@H]1c2ccccc2C(=O)N(C2CCCCC2)[C@H]1c1ccc(CO)cc1`, the composite z-score in test [1] is 0.978; in test [2] it was 0.589; in [3], -0.292; in [4] it was -0.467; in test [5], 0.196; in test [6], -0.184. In addition, the composite z-score in the test on Lefty1 was -0.991; in test [8], -0.321; in test [10], -0.141; in [15], -0.285; in [16], -0.101; with Torsin-1A (Homo sapiens) [17] it was 0.146. Besides, the results for the composite z-score (with Torsin-1A (Homo sapiens) [18]; in test [19]) were -0.0175 and -0.242, respectively. For the same molecule, the z-score in [7] was 1.83; in [9], -1.66 (inactive); in test [11] it was -2.94 (inactive); in test [12], -0.466 (inactive); in test [13], -0.179 (inactive); in test [14] it was -1.55 (inactive).
Consider `C=C(C(=O)CC[C@@H](OC(=O)c1ccccc1-c1ccccc1C(=O)O)c1ccccc1OCCO)C(C)C`, for which the composite z-score in test [1] was -0.186; in [2], 1.23; in test [3] it was 0.183; in test [4], 0.532; in [5] it was 1.46; in [6], 1.77. Further, the composite z-score with Lefty1 was 1.58; in [8] it was 0.109; in test [10] it was 0.618; in [15], -0.344; in test [16] it was -0.0529; with Torsin-1A (Homo sapiens) [17], 0.908. Besides, the composite z-score with Torsin-1A (Homo sapiens) [18] is 0.663; in test [19], 2.3. The z-score in test [7] was -0.0391; in [9], -0.679 (inactive); in [11], 0.182 (inactive); in test [12], -0.695 (inactive); in test [13], 3.64 (inactive); in test [14], 3.34 (inactive).
Turning to `C=CCC(OC(C)=O)[C@@H]1[C@@H](N(Cc2cccc3ccccc23)C(=O)c2ccc(-c3ccccc3)cc2)c2cc(OCCCO)ccc2N1C(=O)c1ccc(-c2ccccc2)cc1` (stereo not given in full), the composite z-score in test [1] was -0.811; in test [2], 0.488; in [3], -0.132; in [4] it was -0.123; in test [5], 0.353; in [6] it was -0.0952. Also, the composite z-score came to 0.0683 in the test on Lefty1; 0.204 in [8]; 0.09 in test [10]; 0.361 in test [15]; 0.114 in [16]; 0.162 with Torsin-1A (Homo sapiens) [17]. Moreover, the composite z-score in the test with Torsin-1A (Homo sapiens) [18] was found to be 0.0809; in [19], 0.286. Also, the z-score was 0.758 in [7]; -0.0873 (inactive) in test [9]; 0.457 (inactive) in test [11]; -0.1 (inactive) in [12]; 0.367 (inactive) in test [13]; 0.859 (inactive) in [14].
In the case of `NC(=O)NCC#Cc1ccc2c(c1)[C@]1(C(=O)N2)[C@H](C(=O)N2CCN(c3ncccn3)CC2)[C@H]2C(=O)O[C@H](c3ccccc3)[C@H](c3ccccc3)N2[C@@H]1c1ccc(OCCO)cc1`, the composite z-score in test [1] is 0.0543; in test [2], 0.805; in test [3] it was 0.0827; in [4] it was 0.717; in test [5] it was 1.33; in [6], 0.517. The composite z-score with Lefty1 stood at 0.406; in test [8], 0.276; in [10], 0.388; in test [15] it was 0.644; in test [16], 0.0391; in the test with Torsin-1A (Homo sapiens) [17] it was 0.237. For the same molecule, the composite z-score was 0.875 in the test with Torsin-1A (Homo sapiens) [18] and 0.963 in test [19]. Further, the z-score in test [7] was -1.18; in test [9], -0.437 (inactive); in test [11] it was 0.0749 (inactive); in test [12], -0.534 (inactive); in [13], -0.231 (inactive); in [14], 0.156 (inactive).
Take `CN1C(=O)C2C=CC(C(O)c3ccc(F)cc3)N(NC(=O)OC(C)(C)C)C2C1=O` (stereo not given): the composite z-score is 0.322 in [1]; 0.878 in test [2]; 0.22 in test [3]; 0.81 in [4]; 0.344 in [5]; -0.475 in test [6]. Further, the composite z-score amounted to 0.0813 with Lefty1; 0.381 in test [8]; 0.155 in test [10]; 1.43 in test [15]; 0.0705 in test [16]; 0.0284 with Torsin-1A (Homo sapiens) [17]. Besides, the composite z-score is -0.0455 with Torsin-1A (Homo sapiens) [18] and -0.761 in test [19]. Also, the z-score in [7] is -0.946; in test [9] it was -0.507 (inactive); in [11] it was -0.134 (inactive); in test [12], 0.193 (inactive); in [13] it was 0.436 (inactive); in test [14], 0.84 (inactive).
